Compound activity as filed in PubChem.
FBW7 act = activators of human E3 ligase FBW7; AlphaScreen FBW7–phospho-cyclin E peptide binding, activator screen; 0.13% of 650,000 active; normalized activity (activation), % at 26.1 µM; in the data active = normalized activity above about 1.9%;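 note: purified mutant Fbw7 with reduced substrate affinity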
Target sequence (Q969H0 whole entry, looked up): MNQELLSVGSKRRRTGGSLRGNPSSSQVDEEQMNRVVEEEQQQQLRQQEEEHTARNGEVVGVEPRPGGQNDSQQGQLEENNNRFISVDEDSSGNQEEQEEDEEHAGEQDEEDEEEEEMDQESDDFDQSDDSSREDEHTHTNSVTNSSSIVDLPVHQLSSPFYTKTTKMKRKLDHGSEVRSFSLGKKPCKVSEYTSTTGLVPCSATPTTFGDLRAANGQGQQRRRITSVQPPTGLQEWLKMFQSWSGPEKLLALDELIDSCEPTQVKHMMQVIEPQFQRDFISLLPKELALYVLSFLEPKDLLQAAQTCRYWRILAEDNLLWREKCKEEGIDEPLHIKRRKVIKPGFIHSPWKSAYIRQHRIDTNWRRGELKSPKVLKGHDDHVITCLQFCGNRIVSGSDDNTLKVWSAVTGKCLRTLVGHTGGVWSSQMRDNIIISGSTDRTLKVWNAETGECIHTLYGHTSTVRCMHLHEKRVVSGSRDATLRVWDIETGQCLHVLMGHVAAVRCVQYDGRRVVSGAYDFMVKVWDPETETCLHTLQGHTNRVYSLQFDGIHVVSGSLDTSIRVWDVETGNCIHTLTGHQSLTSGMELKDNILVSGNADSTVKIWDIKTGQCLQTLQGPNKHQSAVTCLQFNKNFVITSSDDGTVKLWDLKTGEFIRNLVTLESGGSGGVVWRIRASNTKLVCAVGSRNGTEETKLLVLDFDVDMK
GPR151 ag = activates the human receptor GPR151; Q8TDV0; PathHunter beta-arrestin GPR151 cells, luminescence; activation, % at 11.2 µM; 1% of 650,000 active; AID 1508602; in the data active = activation above about 4.9%;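 note: 0% = median of compound wells and 100% = cells with positive control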
TEAD-YAP block = TEAD-YAP interaction inhibition. inhibition, % at 9.12 µM. 1.4% of 640,000 active. HEK-TIYL cells, TEAD-Gal4/YAP UAS-luciferase luminescence; in the data active = inhibition above about 32%;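 note: 0% = median of test compound wells and 100% = reference inhibitor wells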
MITF inh = blocks human microphthalmia-associated transcription factor | O75030 | 0.91% of 650,000 active | inhibition, % at 2.6 µM | AlphaScreen MITF homodimerization, bead proximity signal; in the data active = inhibition above about 50%;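 note: 0% = vehicle wells with protein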
GPR151 conf act = confirmation of human GPR151 activators; 6,700 tested, under 10 active; GPR151 PathHunter beta-arrestin cells, luminescence, 90 min; % of EA-reagent control over plate median; shares compounds with GPR151 ag; activation, % at 11.2 µM;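 active = mean percent activation across replicates above the confirmation screen cutoff of 4.91%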
GPR119 ag = GPR119 activation, counter-screen for GPR151 activators; activation, % at 11.2 µM; shares compounds with GPR151 ag; GPR119 PathHunter beta-arrestin cells, luminescence, 90 min; 0 = compound-well median, 100 = enzyme-acceptor control; AID 1508611; 0.3% of 6,700 active;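 active = mean percent activation in the counterscreen above 29.09%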;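 note: counterscreen on off-target GPR119 to flag nonselective hits from the GPR151 activator screen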
* = called active by the depositor; ! = a repeat was not active. Only some compounds are listed: those with a hit (about 3.5% of all), similar ones and a draw of the others.

How did NS(=O)(=O)c1ccc(CNC(=S)Nc2ccc(Br)cc2Cl)cc1 do in these assays?
FBW7 act: 0.2; GPR151 ag: 3.7; TEAD-YAP block: -5.7; MITF inh: 7.5

Results for Cc1nc2c(C(=O)NCc3ccccn3)cnn2c(C)c1Cc1cccc(Cl)c1 ?
FBW7 act: -0.1; GPR151 ag: 8.1*; TEAD-YAP block: 1.1; MITF inh: -11.5; GPR151 conf act: 1.9; GPR119 ag: 11.8

Results for O=C(NCc1ccccc1)c1nnc(Cc2cccc(F)c2)o1 ?
FBW7 act: -0.3; GPR151 ag: 4.9*; TEAD-YAP block: -9.3; MITF inh: 5.1; GPR151 conf act: 0.9; GPR119 ag: 2.9

What do the screens show for `CO/C(=N\S(=O)(=O)c1ccc(Cl)cc1)c1ccccc1`?
FBW7 act: 0.0; GPR151 ag: 5.9*; TEAD-YAP block: -6.1; MITF inh: 16.9; GPR151 conf act: -1.1; GPR119 ag: -11.0

What do the screens show for `CS(=O)(=O)N1CCN(C(=S)NCc2ccc(Cl)cc2)CC1`?
FBW7 act: 0.2; GPR151 ag: 6.8*; TEAD-YAP block: 5.6; MITF inh: 12.5; GPR151 conf act: 0.3; GPR119 ag: 1.9

What do the screens show for `COc1ccc(CC(=O)NNC(=O)c2ccc(Cl)cc2)cc1OC`?
FBW7 act: 0.0; GPR151 ag: 5.3*; TEAD-YAP block: 4.5; MITF inh: 16.0; GPR151 conf act: -0.4; GPR119 ag: 11.2

How did O=C(CSc1nnc(-c2cccnc2)o1)c1ccccc1 do in these assays?
FBW7 act: -0.2; GPR151 ag: 5.9*; TEAD-YAP block: -21.1; MITF inh: 4.8; GPR151 conf act: 0.1; GPR119 ag: 3.6

How did O=C(NCc1ccccc1Cl)c1c(O)c2ccccc2[nH]c1=O do in these assays?
FBW7 act: -0.1; GPR151 ag: 5.0*; TEAD-YAP block: 1.6; MITF inh: 3.7; GPR151 conf act: 1.0; GPR119 ag: -1.0

Results for CCOc1ccccc1CNc1sc2c(c1C(=O)Nc1ccc(OC)cc1OC)CCC2 ?
FBW7 act: -0.1; GPR151 ag: 10.8*; TEAD-YAP block: 1.0; MITF inh: 14.8; GPR151 conf act: 1.6; GPR119 ag: 10.7

What do the screens show for `CCCn1c(C)cc(=O)c2cc([N+](=O)[O-])ccc21`?
FBW7 act: -0.1; GPR151 ag: 11.4*; TEAD-YAP block: 0.7; MITF inh: 15.3; GPR151 conf act: -0.1; GPR119 ag: -5.8

What do the screens show for `COc1cc(Nc2ccnc(Nc3cccc(N(C)C)c3)n2)cc(OC)c1OC`?
FBW7 act: -0.1; GPR151 ag: 1.2; TEAD-YAP block: 11.4; MITF inh: 11.9

Results for COc1cc(CNC(=O)CCCC/C=C/C(C)C)ccc1O ?
FBW7 act: 0.1; GPR151 ag: 7.6*!; TEAD-YAP block: -12.1; MITF inh: -7.4; GPR151 conf act: 0.1; GPR119 ag: -5.9

How did O=c1nc(SCc2c(F)cccc2Cl)c2c(n1CCCO)CCCC2 do in these assays?
FBW7 act: -0.4; GPR151 ag: 5.1*; TEAD-YAP block: -14.4; MITF inh: 6.4; GPR151 conf act: 0.3; GPR119 ag: -9.2

Results for COc1ccc(C(=O)/C=C/Nc2ccc(Br)cc2)cc1OC ?
FBW7 act: -0.3; GPR151 ag: -0.6; TEAD-YAP block: -15.0; MITF inh: 2.8

What do the screens show for `CCN(CC)C(=S)SCc1cn2cccc(C)c2n1`?
FBW7 act: 0.1; GPR151 ag: 1.3; TEAD-YAP block: -12.0; MITF inh: -3.3

What do the screens show for `CCOC(=O)c1c(NC(=O)Nc2ccc(Cl)cc2)sc2c1CC(C)(C)OC2`?
FBW7 act: -0.1; GPR151 ag: 5.2*; TEAD-YAP block: -9.8; MITF inh: -9.4; GPR151 conf act: 1.6; GPR119 ag: 8.2

Results for O=C(Cc1cccs1)Nc1nnc(-c2ccc(Br)cc2)s1 ?
FBW7 act: 1.0; GPR151 ag: -1.0; TEAD-YAP block: 9.9; MITF inh: 14.7

Results for CN(CC(=O)NC1CCCC1)c1nnc(N2CCCC2=O)s1 ?
FBW7 act: 0.8; GPR151 ag: 6.1*; TEAD-YAP block: -1.4; MITF inh: 3.0; GPR151 conf act: 0.2; GPR119 ag: 3.0

Results for O=C(Nc1ccc(-c2cn[nH]c2)cc1)OCCc1ccccc1 ?
FBW7 act: -0.1; GPR151 ag: 5.0*; TEAD-YAP block: -27.9; MITF inh: 2.1; GPR151 conf act: 0.6; GPR119 ag: 8.5

What do the screens show for `O=C(CCc1nnc(-c2cc3ccccc3[nH]2)o1)N1CCCCO1`?
FBW7 act: -0.1; GPR151 ag: 1.7; TEAD-YAP block: -13.8; MITF inh: -1.1

What do the screens show for `COc1ccc2c(c1)-c1cc(Cl)ccc1S(=O)(=O)N2S(=O)(=O)c1ccc(C)cc1`?
FBW7 act: 0.0; GPR151 ag: 0.0; TEAD-YAP block: 2.0; MITF inh: 4.7

How did COc1ccc(/C=N/NC(=O)c2cc(-c3ccc(C)o3)[nH]n2)cc1 do in these assays?
FBW7 act: 0.2; GPR151 ag: -0.6; TEAD-YAP block: 8.9; MITF inh: 17.1

What do the screens show for `CCOc1ccc(NC2SC(=O)N(c3ccc(F)cc3)C2=O)cc1` (configuration not stated)?
FBW7 act: 0.1; GPR151 ag: 0.0; TEAD-YAP block: -14.6; MITF inh: -21.1

Results for COC(=O)c1cccc(NC(=O)c2cccc(Br)c2)c1C ?
FBW7 act: -0.1; GPR151 ag: 14.9*; TEAD-YAP block: -51.4; MITF inh: -8.0; GPR151 conf act: -0.9; GPR119 ag: -16.6

How did CC(=O)CN1C(=O)C(=O)c2cc(Br)ccc21 do in these assays?
FBW7 act: -0.1; GPR151 ag: 0.5; TEAD-YAP block: 9.9; MITF inh: 23.8

How did COc1ccc(NC(=O)c2ccc(Cl)c([N+](=O)[O-])c2)cc1Cl do in these assays?
FBW7 act: -0.2; GPR151 ag: -0.2; TEAD-YAP block: 13.7; MITF inh: -7.0

Results for CC(=O)Nc1ccc(-c2cn3c4c(sc3n2)CCCC4)cc1 ?
FBW7 act: 0.0; GPR151 ag: -0.1; TEAD-YAP block: -35.8; MITF inh: -0.6

How did CN(C)CCCN(C(=O)c1ccc2c(c1)OCCO2)c1nc2c(F)cc(F)cc2s1 do in these assays?
FBW7 act: -0.1; GPR151 ag: 0.0; TEAD-YAP block: -27.0; MITF inh: 15.1

What do the screens show for `CC(C)(C)c1ccc(C(=O)NC(CC(=O)O)c2cccc([N+](=O)[O-])c2)cc1` (configuration not stated)?
FBW7 act: -0.1; GPR151 ag: 0.4; TEAD-YAP block: 9.7; MITF inh: 2.1
